What all share (assay): qHTS profiling for inhibitors of Plasmodium falciparum proliferation (AID 504749); note: nearly all actives have a fitted effect of over 60% in size
Conditions in all cases: P. falciparum in erythrocytes, SYBR Green DNA, 72 h; series mostly up to 28.7 µM

The test system of assay [1] is CP260. Put shortly: (§1)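 Quantitative HTS: compounds pinned into medium, infected erythrocytes added (0.3% parasitemia, 2.5% hematocrit), 72 h culture at 37 C under 5% CO2. Saponin/Triton lysis with SYBR Green I, overnight RT, then fluorescence read.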
In assay [2] the test system is CP262. In outline: as §1
In assay [3] the test system is CP265. In outline:
as §1

In assay [4] the test system is CP266. Put shortly:
as §1

The test system of assay [5] is CP268. In outline: as §1
The test system of assay [6] is CP269. In outline:
as §1

For assay [7], the system named is CP286. In outline:
as §1

For assay [8], the system named is CP291. In outline: as §1
Assay [9] deals with CP297. Put shortly:
as §1

Assay [10] deals with CP305. In outline: as §1
Assay [11] deals with CP315. In outline: as §1
Assay [12] concerns CP325. Put shortly: as §1
The subject of assay [13] is CP329. In outline:
as §1

The subject of assay [14] is CP335. In outline:
as §1

For assay [15], the system named is DFO2036. In outline: as §1
In assay [16] the test system is DIV14. Put shortly: as §1
Assay [17] relates to DIV17. Put shortly:
as §1

The subject of assay [18] is DIV30. Put shortly:
as §1

The subject of assay [19] is Dd2. Put shortly: as §1
Assay [20] deals with ECU. Put shortly:
as §1

SMILES strings stand for the structures. Results filed as inconclusive are left out. Activity calls are given as the source filed them. Calls come from the whole dose curve; as a rule, active = well fitted inhibition curve with a large enough effect; inconclusive = small, poorly fitted or top-dose-only effect; inactive = flat fitted curve, though single readings scatter.
Potency is the fitted concentration of half-maximal effect.

As for `CC(C)(S)[C@@H](N)C(=O)O`, the Potency result in [1], in assay [2], in assay [3], in assay [4], in assay [5] and in assay [6] was “inactive” in each case. Besides, the Potency entry in assay [7], in assay [8], in assay [9], in assay [10], in [11] and in assay [12] was “inactive” throughout. Also, the Potency result in assay [13], in [14], in assay [15], in assay [16], in [17] and in assay [18] was “inactive” each time. Moreover, the Potency entry in assay [19] and in assay [20] was “inactive” throughout.

Regarding `Cn1c(NCCN(CCO)CCCc2ccc([N+](=O)[O-])cc2)cc(=O)n(C)c1=O`, the Potency entry in [1], in [2], in assay [3], in [4], in assay [5] and in assay [6] was “inactive” each time. The Potency entry in assay [7], in assay [8], in [9], in assay [10], in [11] and in assay [12] was “inactive” throughout. Besides, the Potency result in assay [13], in [14], in assay [15], in assay [16], in assay [17] and in assay [18] was “inactive” in each case. Further, the Potency result in assay [19] and in assay [20] was “inactive” in each case.

On to `CCOC(=O)c1c(C)n(C)c2ccc(O)cc12`, for which the Potency result in assay [1], in assay [2], in [3], in assay [4], in assay [5] and in assay [6] was “inactive” in each case. For the same molecule, the Potency entry in [7], in assay [8], in [9], in assay [10], in assay [11] and in assay [12] was “inactive” each time. Further, the Potency entry in [13], in assay [14], in assay [15], in assay [16], in assay [17] and in [18] was “inactive” each time. Also, the Potency result in assay [19] and in assay [20] was “inactive” throughout.

Take `C=CCc1cc(OC)c(O)c(C(=O)NCCO)c1`: the Potency result in [1], in assay [2], in assay [3], in [4], in assay [5] and in assay [6] was “inactive” each time. Moreover, the Potency result in assay [7], in assay [9], in [10], in assay [11], in assay [12] and in assay [13] was “inactive” throughout. In addition, the Potency entry in assay [14], in assay [15], in [16], in assay [17], in [18] and in [19] was “inactive” throughout. Further, the Potency entry in [20] was “inactive”.

As to `CCN(CCO)CCCC(C)Nc1ccnc2cc(Cl)ccc12` (stereo unspecified), the Potency entry in assay [1], in [2], in assay [3], in assay [4], in assay [5] and in assay [6] was “inactive” each time. Further, the Potency entry in assay [10], in assay [11], in assay [12], in assay [13], in assay [14] and in [15] was “inactive” each time. The Potency result in [17], in assay [18] and in assay [19] was “inactive” throughout.

For `N=C(N=C(N)N)N1CCOCC1`, the Potency entry in [1], in assay [2], in assay [3], in assay [4], in [5] and in assay [6] was “inactive” in each case. Moreover, the Potency entry in [7], in assay [8], in assay [9], in [10], in [11] and in assay [12] was “inactive” in each case. Further, the Potency result in assay [14], in assay [15], in assay [16], in assay [17], in assay [18] and in assay [19] was “inactive” each time. In addition, the Potency entry in assay [20] was “inactive”.

`Nc1cc(C(Cl)=C(Cl)Cl)c(S(N)(=O)=O)cc1S(N)(=O)=O`: the Potency result in assay [1], in [2], in assay [3], in assay [4], in [5] and in assay [6] was “inactive” in each case. For the same molecule, the Potency entry in assay [7], in assay [8], in assay [9], in [10], in [11] and in [12] was “inactive” throughout. Moreover, the Potency result in [13], in assay [14], in assay [15], in assay [16], in assay [17] and in assay [18] was “inactive” each time. The Potency entry in assay [19] and in assay [20] was “inactive” each time.

In the case of `CCCCCCCCCCCCCCCCCCCCCCO`, the Potency entry in [1], in assay [2], in assay [3], in assay [4], in assay [5] and in [6] was “inactive” each time. For the same molecule, the Potency entry in assay [7], in assay [9], in assay [10], in assay [11], in assay [12] and in assay [13] was “inactive” in each case. The Potency entry in assay [14], in assay [15], in assay [16], in [17], in [18] and in assay [19] was “inactive” each time. In assay [20], the Potency result was “inactive”.

Take `CCc1nc(N)nc(N)c1-c1ccc(Cl)cc1`: the Potency entry in assay [1], in assay [2], in assay [3], in [4], in assay [5] and in assay [6] was “inactive” throughout. In addition, the Potency entry in assay [7], in assay [8], in assay [10], in assay [11], in assay [12] and in [15] was “inactive” in each case. For the same molecule, the Potency entry in assay [19] was “inactive”. In [20], the Potency was 50.1 nM (active).

As for `CCOc1cc(CC(=O)N[C@@H](CC(C)C)c2ccccc2N2CCCCC2)ccc1C(=O)O`, the Potency result in [1], in assay [2], in [3], in assay [4], in [5] and in assay [6] was “inactive” throughout. Also, the Potency result in assay [7], in assay [8], in [9], in assay [10], in [11] and in [12] was “inactive” in each case. The Potency result in [13], in assay [14], in assay [15], in assay [16], in assay [17] and in [18] was “inactive” in each case. In addition, the Potency entry in assay [19] and in [20] was “inactive” in each case.

In the case of `O=C(CS(=O)Cc1ccco1)NCC=CCOc1cc(CN2CCCCC2)ccn1` (stereo unspecified), the Potency entry in assay [1], in assay [2], in assay [3], in assay [4], in assay [5] and in [6] was “inactive” throughout. Further, the Potency result in [7], in assay [8], in [10], in assay [11], in assay [12] and in assay [13] was “inactive” in each case. The Potency result in [14], in assay [15], in [16], in assay [17], in assay [18] and in assay [19] was “inactive” in each case. Moreover, the Potency result in [20] was “inactive”.

For `CCCCN(CCCC)CCC(O)c1cc2c(Cl)cc(Cl)cc2c2cc(C(F)(F)F)ccc12` (stereo unspecified), the Potency is 6.3 nM (active) in assay [1]; 18.1 nM (active) in [2]; 31.6 nM (active) in [3]; 90.7 nM (active) in assay [4]; 51 nM (active) in assay [5]; 16.1 nM (active) in assay [6]. Moreover, the Potency was 8.9 nM (active) in [7]; 28.7 nM (active) in assay [8]; 18.1 nM (active) in assay [9]; 36.1 nM (active) in [10]; 51 nM (active) in assay [11]; 28.7 nM (active) in assay [12]. Moreover, the Potency in assay [13] is 51 nM (active); in assay [14], 8.1 nM (active); in [15], 8.9 nM (active); in assay [18] it was 10.2 nM (active); in [19] it was 2.8 nM (active); in [20], 7.9 nM (active).

In the case of `C[Se]CCC(N)C(=O)O` (stereo unspecified), the Potency result in [1], in [2], in assay [3], in assay [4], in assay [5] and in [6] was “inactive” throughout. Besides, the Potency entry in assay [7], in assay [8], in assay [10], in assay [11], in [12] and in assay [13] was “inactive” in each case. Moreover, the Potency entry in assay [14], in [15], in assay [16], in [17], in [18] and in assay [19] was “inactive” each time. The Potency result in assay [20] was “inactive”.

As to `O=C(O)CCNC(=O)c1ccc(N=Nc2ccc(O)c(C(=O)O)c2)cc1`, the Potency entry in assay [1], in assay [2], in assay [3], in assay [4], in [5] and in assay [6] was “inactive” in each case. Further, the Potency result in assay [7], in assay [8], in [9], in [10], in [11] and in [12] was “inactive” each time. Also, the Potency result in [13], in [14], in [15], in assay [16], in assay [17] and in [18] was “inactive” in each case. Further, in [20], the Potency entry is “inactive”.

These data come from PubChem BioAssay (NCATS).
